Shown are actives, neighbours in structure and some others; about 1.1% of the full set was active somewhere.
TcdB inh: inhibitors of Clostridioides difficile toxin B glycohydrolase | 350,000 compounds, 0.24% hits | inhibition, % at 9.99 µM | P18177 | TcdB glycohydrolase enzymatic assay, plate reader; in the data active = inhibition above about 10%
Target sequence (P18177 whole entry, looked up): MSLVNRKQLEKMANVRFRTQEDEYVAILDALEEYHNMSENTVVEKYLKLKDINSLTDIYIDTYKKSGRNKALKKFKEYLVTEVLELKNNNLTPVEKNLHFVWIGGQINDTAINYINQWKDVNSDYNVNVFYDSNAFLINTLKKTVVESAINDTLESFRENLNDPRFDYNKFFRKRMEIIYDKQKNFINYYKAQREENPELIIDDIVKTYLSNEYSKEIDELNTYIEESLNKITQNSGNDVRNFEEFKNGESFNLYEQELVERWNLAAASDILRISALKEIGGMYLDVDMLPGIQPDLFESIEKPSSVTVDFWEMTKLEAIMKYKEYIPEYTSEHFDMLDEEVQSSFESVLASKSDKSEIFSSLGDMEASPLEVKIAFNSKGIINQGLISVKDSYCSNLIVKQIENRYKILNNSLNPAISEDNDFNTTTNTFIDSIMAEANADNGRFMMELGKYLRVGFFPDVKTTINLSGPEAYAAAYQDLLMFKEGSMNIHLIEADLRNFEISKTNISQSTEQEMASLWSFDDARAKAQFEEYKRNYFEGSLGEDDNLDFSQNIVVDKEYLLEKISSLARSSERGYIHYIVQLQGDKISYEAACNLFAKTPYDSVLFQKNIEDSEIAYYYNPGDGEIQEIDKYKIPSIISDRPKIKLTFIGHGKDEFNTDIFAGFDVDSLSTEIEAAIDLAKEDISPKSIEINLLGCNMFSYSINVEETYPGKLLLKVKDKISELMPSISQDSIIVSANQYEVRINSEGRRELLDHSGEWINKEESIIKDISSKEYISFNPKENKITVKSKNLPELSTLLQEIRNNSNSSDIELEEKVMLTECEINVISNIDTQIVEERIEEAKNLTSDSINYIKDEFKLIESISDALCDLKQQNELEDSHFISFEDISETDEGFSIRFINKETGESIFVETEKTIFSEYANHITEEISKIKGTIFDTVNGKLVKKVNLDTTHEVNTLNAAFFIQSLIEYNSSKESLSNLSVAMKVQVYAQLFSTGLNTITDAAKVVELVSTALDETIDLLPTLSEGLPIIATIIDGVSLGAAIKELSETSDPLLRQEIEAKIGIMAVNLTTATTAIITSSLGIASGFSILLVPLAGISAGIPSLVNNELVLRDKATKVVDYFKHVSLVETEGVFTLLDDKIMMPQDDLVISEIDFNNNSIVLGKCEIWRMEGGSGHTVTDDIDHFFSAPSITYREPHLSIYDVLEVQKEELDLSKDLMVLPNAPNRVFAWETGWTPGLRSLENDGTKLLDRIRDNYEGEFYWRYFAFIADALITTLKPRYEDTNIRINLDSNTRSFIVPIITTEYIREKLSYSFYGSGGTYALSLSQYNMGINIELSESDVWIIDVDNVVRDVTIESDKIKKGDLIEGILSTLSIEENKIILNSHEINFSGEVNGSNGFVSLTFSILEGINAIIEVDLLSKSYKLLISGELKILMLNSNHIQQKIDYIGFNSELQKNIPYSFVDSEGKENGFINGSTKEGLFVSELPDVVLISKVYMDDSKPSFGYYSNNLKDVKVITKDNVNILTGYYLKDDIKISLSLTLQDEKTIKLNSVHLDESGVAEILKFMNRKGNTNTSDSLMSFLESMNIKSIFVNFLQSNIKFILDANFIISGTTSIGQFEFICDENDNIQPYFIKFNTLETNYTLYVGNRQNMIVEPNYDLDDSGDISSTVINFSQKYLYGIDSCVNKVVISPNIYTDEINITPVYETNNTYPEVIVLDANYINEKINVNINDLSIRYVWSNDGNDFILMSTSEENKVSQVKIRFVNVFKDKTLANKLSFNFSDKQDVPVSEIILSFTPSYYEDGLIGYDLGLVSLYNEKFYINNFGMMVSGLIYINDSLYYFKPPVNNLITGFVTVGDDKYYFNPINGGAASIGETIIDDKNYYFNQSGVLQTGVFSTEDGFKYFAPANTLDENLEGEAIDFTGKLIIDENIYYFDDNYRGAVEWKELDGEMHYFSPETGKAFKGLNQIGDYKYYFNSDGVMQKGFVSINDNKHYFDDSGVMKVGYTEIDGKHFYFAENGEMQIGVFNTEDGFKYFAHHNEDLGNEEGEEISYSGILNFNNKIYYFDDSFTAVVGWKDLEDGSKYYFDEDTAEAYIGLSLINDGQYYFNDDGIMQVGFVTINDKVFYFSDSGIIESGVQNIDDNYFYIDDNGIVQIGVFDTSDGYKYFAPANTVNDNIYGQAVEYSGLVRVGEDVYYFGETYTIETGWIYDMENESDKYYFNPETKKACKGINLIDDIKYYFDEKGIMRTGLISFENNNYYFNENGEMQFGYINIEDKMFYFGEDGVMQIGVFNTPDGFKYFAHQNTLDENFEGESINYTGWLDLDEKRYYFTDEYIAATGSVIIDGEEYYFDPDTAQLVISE
BioA inh: blocks M. tuberculosis BioA enzyme activity; purified M. tuberculosis BioA enzyme, plate reader; inhibition, % at 9.99 µM; 360,000 compounds, 0.096% hits; in the data active = inhibition above about 40%
PfHsp40 rescue: restores yeast growth despite PfHsp40 toxicity; S. cerevisiae expressing PfHsp40, growth rescue, ATP luminescence; growth rescue, % at 12.5 µM; 340,000 compounds, 0.68% hits; in the data active = growth rescue above about 28%, passing the limit was not always enough;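 note: yeast W303a lacking pdr1 and pdr3 grown in galactose medium; growth measured after three days at 30 °C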
PrP 5UTR inh: suppresses PrP 5' UTR mRNA reporter expression; cell-based PrP 5' UTR mRNA reporter, plate reader; 340,000 compounds, 0.35% hits; inhibition, % (test concentration not listed); in the data active = inhibition above about 52%
FadD28 binding: blocks FadD28 binding to the bisubstrate probe. fluorescence polarization. inhibition, % at 12.5 µM. 360,000 compounds, 0.22% hits. AID 588549; in the data active = inhibition above about 8.5%, passing the limit was not always enough
PrP UTR cherry: prion 5' UTR mRNA inhibition, cherry-pick retest | shares compounds with PrP 5UTR inh | cell-based prion protein 5' UTR reporter, plate reader | inhibition, % at 2.5 µM | 1,100 compounds, 48% hits; in the data active = inhibition above about 54%
A number is an active result.

For CO[C@H]1CN(C)C(=O)c2ccc(NC(=O)C3CC3)cc2OC[C@@H](C)N(C(=O)NC(C)C)C[C@@H]1C the results were TcdB inh inactive and BioA inh inactive.
`C#CCOCCOCCOCCNc1nc(N2CCN(C(=O)[C@H]([C@@H](C)CC)n3cc(CCC(=O)O)nn3)CC2)nc(N2CCN(C(=O)[C@H](CCCCN)n3cc(CCCC)nn3)CC2)n1` gave TcdB inh inactive, BioA inh inactive, PfHsp40 rescue inactive, PrP 5UTR inh inactive and FadD28 binding inactive.
CCc1ccccc1OCC(=O)Nc1nc(-c2cccnc2)cs1 was read as TcdB inh inactive, BioA inh inactive, PfHsp40 rescue 237, PrP 5UTR inh inactive and FadD28 binding inactive.
For CCc1ccc(C(=O)Nc2nc3ccccc3[nH]2)cc1 the results were TcdB inh inactive, BioA inh inactive, PfHsp40 rescue inconclusive, PrP 5UTR inh 62.7, FadD28 binding inactive and PrP UTR cherry inconclusive.
O=C(Nc1ccc(F)cc1)c1ccc(C(=O)N2CCOCC2)cc1 was read as TcdB inh inactive, BioA inh inactive, PfHsp40 rescue inactive, PrP 5UTR inh inactive and FadD28 binding inactive.
For COc1cccc(C(=O)O/N=C(\N)c2ccccn2)c1 the results were TcdB inh inactive, BioA inh inactive, PfHsp40 rescue inactive, PrP 5UTR inh 52.0, FadD28 binding inactive and PrP UTR cherry 91.4.
For O=C(NCCc1ccccc1)c1ccc2c(c1)OCCCO2 the results were TcdB inh inactive, BioA inh inactive, PfHsp40 rescue inactive, PrP 5UTR inh 91.5, FadD28 binding inactive and PrP UTR cherry 91.4.
Cn1cc(C(=O)c2cccc(Cl)c2)cc1C#N was read as TcdB inh inactive, PfHsp40 rescue inactive, PrP 5UTR inh inactive and FadD28 binding inactive.
`C(=N\Nc1nc2ccccc2[nH]1)/c1ccccc1` gave TcdB inh inactive, BioA inh inactive, PfHsp40 rescue inactive, PrP 5UTR inh 55.1, FadD28 binding inactive and PrP UTR cherry inactive.
`Cc1ccc(-n2cccn2)c([C@@H]2C[C@H]3CN(C)C(=O)[C@]34CCCN24)c1` gave TcdB inh inactive, PfHsp40 rescue inactive, PrP 5UTR inh 67, FadD28 binding inactive and PrP UTR cherry inactive.
CC1OC(OC2C=C3CCC4C(CCC5(C)C(c6ccc(=O)oc6)CCC45O)C3(C)CC2)C(O)C(OC2OC(CO)C(O)C(O)C2O)C1O (centres undefined) was read as TcdB inh inactive, PfHsp40 rescue inactive, PrP 5UTR inh 93.2, FadD28 binding inactive and PrP UTR cherry 91.8.
`Cc1ccc(S(=O)(=O)n2c(N)nc3ccccc32)cc1` gave TcdB inh inactive, BioA inh inactive, PfHsp40 rescue inactive, PrP 5UTR inh inactive and FadD28 binding inactive.
C/C(=N\N=C(/N)SC1CC(=O)N(c2ccc(Br)cc2)C1=O)c1cccs1 (centres undefined) was read as TcdB inh inactive, BioA inh inactive, PfHsp40 rescue inactive, PrP 5UTR inh inactive and FadD28 binding 10.
`CC(C)CC#Cc1ccc([C@H]2[C@H](CO)N3C(=O)CN(C(=O)c4cccc(F)c4)C[C@@H]23)cc1` gave TcdB inh inactive.
`OC(Cn1ccnc1)c1ccc(Cl)cc1Cl` (centres undefined) gave BioA inh inactive, PfHsp40 rescue inactive, PrP 5UTR inh inactive and FadD28 binding inactive.
Cn1cc(C(CO)Cc2ccccc2)c2ccccc21 (centres undefined) was read as TcdB inh 19.7, BioA inh inactive, PfHsp40 rescue inactive, PrP 5UTR inh inactive and FadD28 binding inactive.
Screening CC(=O)N1[C@@H](CO)[C@H](c2ccc(-c3ccccc3)cc2)[C@@H]1CNC(=O)C1CC1 returned BioA inh inactive.
For CCCNC(=O)[C@H]1[C@H](CO)[C@H]2Cn3c(ccc(/C=C/c4ccccc4)c3=O)[C@@H]1N2C(=O)c1cccnc1 the results were TcdB inh inactive and BioA inh inactive.
Cc1ccc(-c2cc3onc(-c4ccccc4)c3c(=O)n2C)cc1 was read as TcdB inh inactive, BioA inh inactive, PfHsp40 rescue inactive, PrP 5UTR inh 61.1, FadD28 binding inactive and PrP UTR cherry inactive.
For COc1cc(C2CC(=O)Oc3cc4c(cc32)OCO4)cc(OC)c1OC (centres undefined) the results were TcdB inh inactive, BioA inh inactive, PfHsp40 rescue inactive, PrP 5UTR inh inactive and FadD28 binding inactive.
Screening O=C(CSc1ccc2nnc(-c3cccs3)n2n1)N1CCOCC1 returned TcdB inh inactive, BioA inh inactive, PfHsp40 rescue inactive, PrP 5UTR inh inactive and FadD28 binding inactive.
`O=C(C[C@H]1C=C[C@H](NC(=O)CCN2CCCCC2)[C@H](CO)O1)Nc1ccccc1` gave TcdB inh inactive.
`O=C(CSc1ccc2c(c1)OCCO2)Nc1ccccc1` gave TcdB inh inactive, BioA inh inactive and FadD28 binding inactive.

Screens from PubChem.
